# Rows were chosen to be rich in hits. Some 0.5% of all compounds tested hit in one or more screens of this group.
# E coli growth-1 – E. coli V3065 growth inhibition, primary screen, counter-screen for AddAB inhibitor project, absorbance, OD600. 18 h. inhibition, % at 11.9 µM. hit rate 0.27% among 330,000;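 active = inhibition above the campaign's mean inhibition across all tested compounds plus 3 SD, cut at about 9.9% in these data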;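 note: uninfected addAB+ strain grown without phage in ampicillin broth; 0% = DMSO wells and 100% = ciprofloxacin 0.95 µg/ml wells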
# AddAB inh – growth inhibition of E. coli expressing H. pylori AddAB, primary screen, AddAB inhibitor project, absorbance; inhibition, % at 11.9 µM; hit rate 0.29% among 330,000; in the data active = inhibition above about 12%;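 note: 0% = vehicle wells of infected cells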
# Tat transport – E. coli Tat export inhibitors, primary screen, MC4100, TorA-mCherry reporter, fluorescence, single point; inhibition, % at 10 µM; hit rate 0.036% among 340,000;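 active = mean replicate inhibition at least 50% and at least half of replicates individually reaching 50%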;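 note: exported cargo escapes ClpAP degradation while cytoplasmic cargo is degraded and loses fluorescence; 0% = median of neutral control wells and 100% = median of NaSCN control wells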
# phage Ecoli inh – growth loss of phage-infected E. coli, primary screen, RecBCD inhibitor project, absorbance, with phage, HTS | inhibition, % at 11.9 µM | hit rate 0.26% among 360,000 | AID 651602, 2012; in the data active = inhibition above about 11%
# E coli growth-2 – E. coli growth inhibition, primary screen, OD600; Escherichia coli growth, 23 h; active compounds read low; OD600 absorbance (no concentration beside the values); hit rate 0.21% among 330,000;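 active = OD600 absorbance below the run mean of sample wells minus 3.6 SD, in any replicate, cut at about 0.56 in these data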
# * = called active by the depositor; / = no result shown.
SMILES,E coli growth-1,AddAB inh,Tat transport,phage Ecoli inh,E coli growth-2
COc1ccc(CNc2ccc3c(c2)nc(C)n3C)cc1OC,13.3*,-1.6,-1.8,-0.5,0.65
Cc1ccc(C(C)C)c(OCc2nn(CC(=O)c3ccc(Cl)cc3)c3[n+]2CCCCC3)c1,2.6,3.4,44.0,3.8,0.071*
O=C1c2ccccc2NC(c2ccc(-c3ccccc3F)o2)N1O (configuration not stated),11.6*,9.9,-8.6,8.6,0.647
CCCOc1ccc(C(=O)NNC(=S)NC(C)=O)cc1,-7.1,3.7,-19.2,6.8,0.273*
CCn1cc(C(=O)OCc2ccccc2)c(=O)c2ccc(C)nc21,-1.0,3.0,-0.2,-0.9,0.607
Nc1ncc(N=Nc2cc(C(=O)O)ccc2Cl)s1,10.5*,10.0,-7.7,6.0,0.633
CC(C)C(Nc1ccc(S(=O)(=O)N2CCOCC2)cc1[N+](=O)[O-])C(=O)OCC(N)=O (configuration not stated),/,/,/,/,0.67
COc1ccc2cc(C(c3nnnn3C3CCCC3)N3CCCCCC3)c3nnnn3c2c1 (configuration not stated),12.2*,9.2,-3.9,2.1,0.776
O=C(COc1c(Br)cc(Br)c2cccnc12)N1CCc2ccccc2C1,-8.6,-3.4,2.8,/,0.439*
O=[N+]([O-])c1nn(-c2ccccc2)n(O)c1=NC1CCN(Cc2ccccc2)CC1,10.3*,8.0,4.4,5.0,0.591
CN(C)c1ccc(N2C(CC(=O)O)c3cc(C(F)(F)F)ccc3S2(=O)=O)cc1 (configuration not stated),/,/,/,/,0.701
CCN1/C(=C/c2ccc3ccccc3[n+]2CC)C=Cc2ccccc21,11.0*,9.6,-14.5,12.2*,/
Cc1ccc(C(=O)NC(=S)NNC(=O)COc2ccc([N+](=O)[O-])cc2)cc1,-3.0,0.9,-0.9,-4.7,0.639
NCCCCC(C(=O)N1CCNCC1)n1cc(C(N)CO)nn1 (configuration not stated),/,/,/,/,0.723
C=CCC(CC(=O)N(CCO)Cc1ccccc1)C(=O)NC(COC(=O)C(CC=C)Cc1ccc(F)cc1)Cc1ccccc1 (configuration not stated),/,/,/,/,0.71
CCN(c1cccc(C)c1)S(=O)(=O)c1cccc2nsnc12,-1.1,1.3,-22.9,3.4,0.684
COc1ccc(C(=O)NNC(=S)NC(=O)c2ccco2)cc1,-1.1,1.9,3.3,-1.6,0.444*
O=C(CN(Cc1ccccc1Cl)C(=O)CNS(=O)(=O)c1ccc(F)cc1)NCC1CCCO1 (configuration not stated),0.7,-1.1,52.7*,1.2,0.655
CC(C)CC(CNC(=O)OC(C)(C)C)NC(=O)c1nc[nH]c1C(=O)NC(CC(C)C)C(=O)CNCC(CC(C)C)NC(=O)c1nc[nH]c1C(=O)NC(Cc1c[nH]c2ccccc12)C(=O)OC(C)(C)C (configuration not stated),/,/,/,/,0.626
NC1=NCC(c2ccccc2)N1CCc1cc(C(F)(F)F)cc(C(F)(F)F)c1 (configuration not stated),/,/,/,/,0.62
CC1CCN(c2ccccc2NC(=O)c2ccc([N+](=O)[O-])o2)CC1,-3.0,3.1,-2.3,0.1,0.696
C#CCNC(=O)C1=CC(C2CC2)CC(OCCCCO)O1 (configuration not stated),/,/,/,/,0.713
COc1c(N2CC3CCCNC3C2)c(F)cc2c(=O)c(C(=O)O)cn(C3CC3)c12 (configuration not stated),/,/,/,/,0.058*
O=[N+]([O-])c1ccc(C=NNS(=O)(=O)c2ccc(F)cc2)o1,/,/,/,/,0.438*
C[C@@H](CN1CCC[C@H]1CN1C(N)=NC[C@@H]1Cc1ccccc1)N1C[C@@H](Cc2ccccc2)N(CCc2ccc(Cl)c(Cl)c2)C1=N,6.0,7.3,65.8*,/,/
SMILES,E coli growth-1,AddAB inh,Tat transport,phage Ecoli inh,E coli growth-2
CC[n+]1c(/C=C/c2c[nH]c3ccccc23)ccc2cc(C)ccc21,/,/,-2.0,-0.8,0.463*
COC(=O)c1ccc(NC(=O)Nc2ccc(F)cc2)cc1,3.5,4.1,-4.8,4.1,0.512*
Oc1cccnc1SCc1ccccc1,-0.7,1.8,3.6,2.4,0.698
CCN(CC)S(=O)(=O)c1cccc(NC(=O)CC2CCCC2)c1,0.9,1.7,24.7,1.1,0.702
O=C1CN(N=Cc2ccc([N+](=O)[O-])o2)C(=O)N1,/,/,/,/,0.457*
Fc1ccc(NC(=S)Nc2ccc(F)c(Cl)c2)cc1Cl,0.0,1.9,-9.2,/,0.495*
Cc1ccc(N2C(=O)N3C4c5ccccc5OCC4C(c4ccccc4)[C@@]3(C)C2=O)cc1 (some centres not stated),/,/,/,/,0.711
CCOc1ccc(Nc2nc(NCC3CCCO3)c3ccccc3n2)cc1 (configuration not stated),3.4,-0.5,-37.5,5.6,0.491*
O=C1CSC(=S)N1/N=C/c1ccc2c(c1)OCCO2,9.9*,4.5,7.0,1.4,/
O=C(C=Cc1cccs1)N1CCC2(CC1)Oc1ccc(F)cc1C(=O)C21CC(c2ccc(Cl)cc2)=NO1 (configuration not stated),/,/,/,/,0.722
CCN(CC)C(=O)c1ccc(/C=C/c2c[nH]c3ccccc23)[n+](C)c1,0.2,2.1,-4.9,0.9,0.718
Cc1ccc(C(=O)N/N=C\c2ccc(-c3ccc([N+](=O)[O-])cc3)o2)cn1,0.2,-0.3,0.6,3.6,/
O=[N+]([O-])/C=C/c1cc2ccccc2[nH]1,-1.4,-0.7,1.0,3.4,0.5*
O=C(Nc1ccc(Cl)cc1)Nc1cc([N+](=O)[O-])ccc1F,1.3,3.0,-10.9,3.5,0.601
CN1CCN(C(=O)C2=CC(c3csc4ccccc34)CC(OCCCCO)O2)CC1 (configuration not stated),/,/,/,/,0.706
CCC[C@@H](CN1CCC[C@H]1CN1C(N)=NC[C@H]1CC(C)C)N1C[C@@H](Cc2ccccc2)N(CCCC2CCCC2)C1=N,2.7,4.2,11.6,1.0,0.268*
C=CCNc1ncnc2c1[nH]c1ccc(Cl)cc12,5.7,6.9,-10.7,9.0,0.474*
O=C(Nc1cccc(Cl)c1)Nc1ccc2c(c1)OCO2,5.7,5.3,4.6,7.0,0.53*
C=CCc1cccc(/C=N/NC(=O)CNc2cccc3ccccc23)c1O,6.3,11.9,-6.2,8.4,/
COc1cc(OC)c(OC)cc1/C=N/NC(=O)c1cc(-c2cccn2C)n[nH]1,-1.7,-0.2,4.8,3.3,/
COc1ccc(C(=O)NNC(=S)NC(=O)/C=C/c2cccs2)cc1,-6.5,-6.3,-14.6,-2.0,0.717
O=C(NC(Cc1ccccc1)C(=O)OCc1ccccc1)c1nc[nH]c1C(=O)NC(Cc1ccccc1)C(=O)OCc1ccccc1 (configuration not stated),/,/,/,/,0.748
O=C(CN1CCCc2ccccc21)N/N=C/c1ccccc1,-1.9,3.0,9.8,2.7,/
NCC12CC3CC(C1)CC(c1ccc(Cl)cc1)(C3)C2,1.1,2.1,15.7,3.2,0.505*
NC1=NC(=O)C(=Cc2cccc(-c3ccc(S(N)(=O)=O)cc3)c2)S1,/,/,/,/,0.662
SMILES,E coli growth-1,AddAB inh,Tat transport,phage Ecoli inh,E coli growth-2
CCOc1ccc(CN2C(=O)c3ccccc3C2C(=O)NC(C)CC)cc1OC (configuration not stated),0.5,-0.7,4.3,3.3,0.651
C=CCC(CC(=O)NC(CO)Cc1ccccc1)C(=O)NC(COC(=O)C(CC=C)Cc1ccc(F)cc1)Cc1ccccc1 (configuration not stated),/,/,/,/,0.665
COC(=O)C1=C(C)N(Cc2ccco2)C(=O)NC1c1ccccc1 (configuration not stated),/,/,/,/,0.675
Cc1ccc(-c2csc(N=C(N)N)n2)c(C)c1,-3.0,-0.6,/,1.9,0.438*
O=C(Nc1ccncc1)Nc1ccc(F)c(Cl)c1,0.9,3.8,-2.6,6.3,0.514*
COC1=C(C)C(=O)C2=C(C1=O)C1C3CC4=C(C(=O)C(OC)=C(C)C4=O)C(CNC(=O)C(C)=O)N3C(C#N)C(C2)N1C (configuration not stated),/,/,-8.9,15.3*,/
CCOc1ccc(C2Nc3cccc4cccc(c34)N2)cc1OC,1.7,1.8,-2.3,2.6,0.555*

# Screens (PubChem BioAssay)
